Assay in all cases: DAPPL (digital affinity profiling via proximity ligation, sequencing); 10 mM Tris-HCl pH 7.5, 50 mM NaCl, 1 mM DTT, 4% glycerol, room temperature, 30 min; GST-TFs on glutathione beads, 16-mer random dsDNA library, 0.1% formaldehyde crosslink after washing; high values mean tight binding
One experiment concerns the target T1, FEV (Homo sapiens, UniProt Q99581 1-238).
T1 sequence: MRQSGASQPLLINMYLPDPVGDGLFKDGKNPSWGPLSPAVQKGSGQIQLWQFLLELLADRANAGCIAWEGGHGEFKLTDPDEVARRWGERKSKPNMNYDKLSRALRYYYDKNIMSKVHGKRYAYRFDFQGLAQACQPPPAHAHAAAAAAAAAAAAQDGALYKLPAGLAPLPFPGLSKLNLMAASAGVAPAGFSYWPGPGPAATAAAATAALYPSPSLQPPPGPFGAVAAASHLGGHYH
As to conditions: protein: recombinant; tags: N-terminal GST; dsDNA, one strand shown. In outline:
(§1)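 Binding signal is given per hexamer as its read frequency for a factor divided by its frequency in the tag-only sample. GST-fused human transcription factors were expressed in yeast, captured on glutathione beads, barcoded with DNA and pooled with that sample, then incubated with 200 nmole of a 16-mer random double-stranded DNA library in Tris/NaCl/DTT/glycerol buffer for 30 min at room temperature. The pools were then washed, crosslinked, proximity-ligated, amplified by PCR and sequenced on an Illumina NextSeq500.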

The target in another experiment is ETV5 (Homo sapiens, UniProt P41161 1-510). As to conditions: protein: recombinant; tags: N-terminal GST; dsDNA, one strand shown. The method, boiled down: as §1
Another experiment addresses HSF1 (Homo sapiens, UniProt Q00613 1-529). As to conditions: protein: recombinant; tags: N-terminal GST; chain copies: 3; dsDNA, one strand shown. The method, boiled down:
as §1

For another experiment, the target named is T2, SPIC (Homo sapiens, UniProt Q8N5J4 1-248).
T2 sequence: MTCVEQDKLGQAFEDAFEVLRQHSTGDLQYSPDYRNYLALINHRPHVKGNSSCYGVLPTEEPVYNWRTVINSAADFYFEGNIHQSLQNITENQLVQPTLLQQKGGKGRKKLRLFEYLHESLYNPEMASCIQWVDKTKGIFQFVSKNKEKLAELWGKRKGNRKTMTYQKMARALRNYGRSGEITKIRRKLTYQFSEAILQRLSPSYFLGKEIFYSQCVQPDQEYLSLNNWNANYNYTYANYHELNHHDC
As to conditions: protein: recombinant; tags: N-terminal GST; dsDNA, one strand shown. In outline:
as §1

Another experiment has as its target ELF4 (Homo sapiens, UniProt Q99607 1-663). As to conditions: protein: recombinant; tags: N-terminal GST; dsDNA, one strand shown. The method, boiled down:
as §1

The next experiment addresses T3, ELK4 (Homo sapiens, UniProt P28324-2 1-405).
T3 sequence: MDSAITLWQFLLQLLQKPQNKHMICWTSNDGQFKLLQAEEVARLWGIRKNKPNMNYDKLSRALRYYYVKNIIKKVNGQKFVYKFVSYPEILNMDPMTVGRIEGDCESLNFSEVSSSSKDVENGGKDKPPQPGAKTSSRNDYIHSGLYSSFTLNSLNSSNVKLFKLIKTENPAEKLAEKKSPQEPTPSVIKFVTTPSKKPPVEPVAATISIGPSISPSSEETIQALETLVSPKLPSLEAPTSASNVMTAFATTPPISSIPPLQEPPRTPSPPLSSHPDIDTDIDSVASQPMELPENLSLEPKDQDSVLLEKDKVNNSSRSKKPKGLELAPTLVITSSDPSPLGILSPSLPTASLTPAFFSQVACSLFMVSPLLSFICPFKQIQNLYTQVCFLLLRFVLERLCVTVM
As to conditions: protein: recombinant; tags: N-terminal GST; dsDNA, one strand shown. In outline:
as §1

A further experiment has as its target T4, ETV2 (Homo sapiens, UniProt O00321 1-342).
T4 sequence: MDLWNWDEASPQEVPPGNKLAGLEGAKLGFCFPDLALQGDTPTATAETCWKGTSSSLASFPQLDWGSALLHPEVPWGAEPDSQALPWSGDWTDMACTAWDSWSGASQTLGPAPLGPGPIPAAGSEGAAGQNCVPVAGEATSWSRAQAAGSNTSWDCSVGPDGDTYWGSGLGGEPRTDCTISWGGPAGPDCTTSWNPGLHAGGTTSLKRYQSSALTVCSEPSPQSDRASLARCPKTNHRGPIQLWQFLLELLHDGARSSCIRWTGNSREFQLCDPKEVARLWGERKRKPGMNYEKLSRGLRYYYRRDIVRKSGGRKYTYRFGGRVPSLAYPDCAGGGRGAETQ
As to conditions: protein: recombinant; tags: N-terminal GST; dsDNA, one strand shown. The method, boiled down: as §1

In another experiment the target is T5, ELF3 (Homo sapiens, UniProt P78545 1-371).
T5 sequence: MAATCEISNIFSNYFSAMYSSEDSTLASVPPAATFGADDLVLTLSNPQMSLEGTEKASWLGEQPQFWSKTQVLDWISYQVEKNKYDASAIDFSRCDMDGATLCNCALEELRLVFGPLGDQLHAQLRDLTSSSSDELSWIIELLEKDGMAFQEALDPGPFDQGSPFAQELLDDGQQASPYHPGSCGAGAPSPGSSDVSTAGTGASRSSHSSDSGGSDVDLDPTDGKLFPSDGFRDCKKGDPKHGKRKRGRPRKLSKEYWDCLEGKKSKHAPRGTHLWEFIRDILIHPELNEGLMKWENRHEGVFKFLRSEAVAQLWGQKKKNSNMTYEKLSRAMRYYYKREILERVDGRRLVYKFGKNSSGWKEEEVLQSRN
As to conditions: protein: recombinant; tags: N-terminal GST; dsDNA, one strand shown. In outline: as §1

A further experiment addresses CRX (Homo sapiens, UniProt O43186 1-299). As to conditions: protein: recombinant; tags: N-terminal GST; dsDNA, one strand shown. In outline:
as §1

The next experiment addresses ETV1 (Homo sapiens, UniProt P50549 1-477). As to conditions: protein: recombinant; tags: N-terminal GST; dsDNA, one strand shown. The method, boiled down: as §1
A further experiment has as its target T6, ERF (Homo sapiens, UniProt P50548 1-548).
T6 sequence: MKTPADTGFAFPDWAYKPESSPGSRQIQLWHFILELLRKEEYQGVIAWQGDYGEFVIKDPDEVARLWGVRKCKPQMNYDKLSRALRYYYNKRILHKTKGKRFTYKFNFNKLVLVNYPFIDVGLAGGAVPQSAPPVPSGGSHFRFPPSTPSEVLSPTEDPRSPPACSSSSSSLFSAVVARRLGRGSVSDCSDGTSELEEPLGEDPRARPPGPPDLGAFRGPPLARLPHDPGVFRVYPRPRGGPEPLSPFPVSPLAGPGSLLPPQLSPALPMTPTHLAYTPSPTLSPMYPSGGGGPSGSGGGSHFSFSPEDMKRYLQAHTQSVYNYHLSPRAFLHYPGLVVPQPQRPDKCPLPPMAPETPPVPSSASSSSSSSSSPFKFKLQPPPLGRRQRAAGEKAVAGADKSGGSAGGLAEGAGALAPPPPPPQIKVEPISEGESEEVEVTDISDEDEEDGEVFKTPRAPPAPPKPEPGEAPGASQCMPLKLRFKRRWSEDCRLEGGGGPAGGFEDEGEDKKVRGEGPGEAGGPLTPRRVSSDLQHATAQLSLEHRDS
As to conditions: protein: recombinant; tags: N-terminal GST; dsDNA, one strand shown. In outline: as §1

A further experiment addresses T7, ETV3L (Homo sapiens, UniProt Q6ZN32 1-361).
T7 sequence: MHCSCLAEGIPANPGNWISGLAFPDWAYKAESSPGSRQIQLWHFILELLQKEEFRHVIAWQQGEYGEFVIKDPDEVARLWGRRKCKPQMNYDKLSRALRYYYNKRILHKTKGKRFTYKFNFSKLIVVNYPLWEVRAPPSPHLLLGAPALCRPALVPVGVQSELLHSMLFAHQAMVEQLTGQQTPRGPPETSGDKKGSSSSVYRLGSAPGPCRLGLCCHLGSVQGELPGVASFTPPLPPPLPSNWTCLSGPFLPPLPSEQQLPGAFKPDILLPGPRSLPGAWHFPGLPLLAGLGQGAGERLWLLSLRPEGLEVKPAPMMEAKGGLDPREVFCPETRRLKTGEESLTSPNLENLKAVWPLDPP
As to conditions: protein: recombinant; tags: N-terminal GST; dsDNA, one strand shown. In outline:
as §1

The target of the next experiment is T8, ETS2 (Homo sapiens, UniProt P15036 1-469).
T8 sequence: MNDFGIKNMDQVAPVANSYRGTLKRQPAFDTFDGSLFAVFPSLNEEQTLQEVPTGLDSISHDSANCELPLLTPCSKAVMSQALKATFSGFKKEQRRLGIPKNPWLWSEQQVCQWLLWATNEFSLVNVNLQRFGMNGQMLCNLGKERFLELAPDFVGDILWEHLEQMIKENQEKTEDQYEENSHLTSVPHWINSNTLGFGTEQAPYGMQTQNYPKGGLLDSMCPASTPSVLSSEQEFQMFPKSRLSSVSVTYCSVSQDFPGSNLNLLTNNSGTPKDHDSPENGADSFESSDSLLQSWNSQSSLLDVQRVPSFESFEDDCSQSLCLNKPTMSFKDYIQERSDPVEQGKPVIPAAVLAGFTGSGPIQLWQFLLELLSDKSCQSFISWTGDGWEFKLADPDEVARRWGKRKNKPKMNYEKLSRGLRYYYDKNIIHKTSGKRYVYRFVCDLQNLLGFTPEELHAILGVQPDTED
As to conditions: protein: recombinant; tags: N-terminal GST; dsDNA, one strand shown. The method, boiled down: as §1

A further experiment has as its target T9, SPDEF (Homo sapiens, UniProt O95238 1-335).
T9 sequence: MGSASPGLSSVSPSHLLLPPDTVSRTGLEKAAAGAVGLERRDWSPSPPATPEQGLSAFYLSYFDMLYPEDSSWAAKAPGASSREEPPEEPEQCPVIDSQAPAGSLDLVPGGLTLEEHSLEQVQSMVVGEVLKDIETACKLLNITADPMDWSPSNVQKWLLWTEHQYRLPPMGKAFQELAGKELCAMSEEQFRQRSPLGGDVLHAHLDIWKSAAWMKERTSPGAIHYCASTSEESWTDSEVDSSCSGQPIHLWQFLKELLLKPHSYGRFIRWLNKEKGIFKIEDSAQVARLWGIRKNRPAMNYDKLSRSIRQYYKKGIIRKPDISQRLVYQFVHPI
As to conditions: protein: recombinant; tags: N-terminal GST; dsDNA, one strand shown. In outline: as §1

The target of another experiment is T10, ETV7 (Homo sapiens, UniProt Q9Y603 1-341).
T10 sequence: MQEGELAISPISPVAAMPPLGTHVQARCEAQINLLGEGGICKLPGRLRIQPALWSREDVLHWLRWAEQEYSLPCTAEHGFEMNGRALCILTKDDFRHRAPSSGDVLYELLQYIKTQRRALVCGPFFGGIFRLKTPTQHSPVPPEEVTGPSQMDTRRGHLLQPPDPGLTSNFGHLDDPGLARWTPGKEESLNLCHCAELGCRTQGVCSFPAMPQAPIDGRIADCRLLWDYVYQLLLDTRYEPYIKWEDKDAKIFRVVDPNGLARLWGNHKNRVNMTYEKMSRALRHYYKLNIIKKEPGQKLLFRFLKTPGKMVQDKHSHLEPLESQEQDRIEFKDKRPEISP
As to conditions: protein: recombinant; tags: N-terminal GST; dsDNA, one strand shown. In outline:
as §1

The target in another experiment is T11, ELF5 (Homo sapiens, UniProt Q9UKW6-2 1-255).
T11 sequence: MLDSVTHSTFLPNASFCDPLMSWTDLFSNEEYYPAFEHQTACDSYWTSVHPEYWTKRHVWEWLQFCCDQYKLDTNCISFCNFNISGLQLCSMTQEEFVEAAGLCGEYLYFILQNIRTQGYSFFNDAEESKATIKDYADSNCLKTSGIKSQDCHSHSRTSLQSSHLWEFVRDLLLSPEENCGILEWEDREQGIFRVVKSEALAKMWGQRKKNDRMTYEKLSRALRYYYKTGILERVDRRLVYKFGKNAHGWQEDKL
As to conditions: protein: recombinant; tags: N-terminal GST; dsDNA, one strand shown. The method, boiled down:
as §1

For the next experiment, the target named is T12, ETV3 (Homo sapiens, UniProt P41162-2 1-143).
T12 sequence: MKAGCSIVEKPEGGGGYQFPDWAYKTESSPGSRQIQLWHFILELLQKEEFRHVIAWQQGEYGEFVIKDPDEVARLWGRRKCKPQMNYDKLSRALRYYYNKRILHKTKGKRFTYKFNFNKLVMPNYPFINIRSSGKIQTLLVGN
As to conditions: protein: recombinant; tags: N-terminal GST; dsDNA, one strand shown. In outline:
as §1

In a further experiment the target is ETV6 (Homo sapiens, UniProt P41212 1-452). As to conditions: protein: recombinant; tags: N-terminal GST; dsDNA, one strand shown. The method, boiled down: as §1
Sequence of ETV6 (P41212 whole entry): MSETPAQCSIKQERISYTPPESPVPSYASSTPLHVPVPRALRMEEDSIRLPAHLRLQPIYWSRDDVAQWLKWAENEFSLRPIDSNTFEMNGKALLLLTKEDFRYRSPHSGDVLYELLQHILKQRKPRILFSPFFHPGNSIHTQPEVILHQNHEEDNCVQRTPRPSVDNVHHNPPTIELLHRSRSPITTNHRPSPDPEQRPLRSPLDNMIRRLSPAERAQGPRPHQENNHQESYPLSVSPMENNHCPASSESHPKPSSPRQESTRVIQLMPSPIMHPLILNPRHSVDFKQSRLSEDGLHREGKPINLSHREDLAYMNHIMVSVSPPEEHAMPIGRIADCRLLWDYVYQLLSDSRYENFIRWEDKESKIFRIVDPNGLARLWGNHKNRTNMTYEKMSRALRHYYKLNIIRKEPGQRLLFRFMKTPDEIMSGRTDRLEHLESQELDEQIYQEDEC

Sequence of ELF4 (Q99607 whole entry): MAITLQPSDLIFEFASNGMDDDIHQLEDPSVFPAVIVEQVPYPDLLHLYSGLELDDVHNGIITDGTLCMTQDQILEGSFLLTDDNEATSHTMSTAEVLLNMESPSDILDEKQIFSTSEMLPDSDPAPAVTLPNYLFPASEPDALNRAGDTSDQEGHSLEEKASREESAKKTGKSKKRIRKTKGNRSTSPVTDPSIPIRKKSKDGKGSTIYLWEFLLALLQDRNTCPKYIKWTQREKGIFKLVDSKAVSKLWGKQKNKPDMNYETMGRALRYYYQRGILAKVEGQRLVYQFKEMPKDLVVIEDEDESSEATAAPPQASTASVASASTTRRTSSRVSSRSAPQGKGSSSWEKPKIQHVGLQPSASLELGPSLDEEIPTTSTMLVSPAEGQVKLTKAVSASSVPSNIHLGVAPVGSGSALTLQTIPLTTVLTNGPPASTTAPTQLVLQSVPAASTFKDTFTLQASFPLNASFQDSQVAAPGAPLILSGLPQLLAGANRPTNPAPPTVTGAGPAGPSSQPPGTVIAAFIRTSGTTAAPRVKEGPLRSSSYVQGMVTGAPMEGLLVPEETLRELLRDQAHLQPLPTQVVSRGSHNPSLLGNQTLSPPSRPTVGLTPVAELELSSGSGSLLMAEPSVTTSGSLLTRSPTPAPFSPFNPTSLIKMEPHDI
Sequence of CRX (O43186 whole entry): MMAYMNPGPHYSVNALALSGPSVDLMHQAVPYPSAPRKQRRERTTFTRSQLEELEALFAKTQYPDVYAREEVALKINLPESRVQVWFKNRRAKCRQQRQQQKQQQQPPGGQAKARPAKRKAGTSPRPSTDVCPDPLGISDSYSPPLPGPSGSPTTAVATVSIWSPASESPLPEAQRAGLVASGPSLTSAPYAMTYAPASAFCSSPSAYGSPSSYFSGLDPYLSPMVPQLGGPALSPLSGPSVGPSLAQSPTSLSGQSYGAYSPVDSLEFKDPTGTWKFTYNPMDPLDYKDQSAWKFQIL
Sequence of ETV5 (P41161 whole entry): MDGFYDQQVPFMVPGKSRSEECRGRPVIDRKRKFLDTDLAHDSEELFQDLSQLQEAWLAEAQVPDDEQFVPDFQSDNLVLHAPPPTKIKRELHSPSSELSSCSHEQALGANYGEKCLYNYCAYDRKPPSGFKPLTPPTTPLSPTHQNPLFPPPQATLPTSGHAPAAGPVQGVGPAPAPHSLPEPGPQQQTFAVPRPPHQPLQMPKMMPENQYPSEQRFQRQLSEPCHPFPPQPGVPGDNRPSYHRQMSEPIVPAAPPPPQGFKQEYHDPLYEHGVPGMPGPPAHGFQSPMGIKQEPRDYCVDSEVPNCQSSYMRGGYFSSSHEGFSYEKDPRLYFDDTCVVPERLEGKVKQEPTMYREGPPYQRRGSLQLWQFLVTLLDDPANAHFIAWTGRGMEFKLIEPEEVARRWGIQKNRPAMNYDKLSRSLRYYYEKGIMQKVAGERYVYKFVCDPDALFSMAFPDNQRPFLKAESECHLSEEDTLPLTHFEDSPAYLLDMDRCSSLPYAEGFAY
Sequence of HSF1 (Q00613 whole entry): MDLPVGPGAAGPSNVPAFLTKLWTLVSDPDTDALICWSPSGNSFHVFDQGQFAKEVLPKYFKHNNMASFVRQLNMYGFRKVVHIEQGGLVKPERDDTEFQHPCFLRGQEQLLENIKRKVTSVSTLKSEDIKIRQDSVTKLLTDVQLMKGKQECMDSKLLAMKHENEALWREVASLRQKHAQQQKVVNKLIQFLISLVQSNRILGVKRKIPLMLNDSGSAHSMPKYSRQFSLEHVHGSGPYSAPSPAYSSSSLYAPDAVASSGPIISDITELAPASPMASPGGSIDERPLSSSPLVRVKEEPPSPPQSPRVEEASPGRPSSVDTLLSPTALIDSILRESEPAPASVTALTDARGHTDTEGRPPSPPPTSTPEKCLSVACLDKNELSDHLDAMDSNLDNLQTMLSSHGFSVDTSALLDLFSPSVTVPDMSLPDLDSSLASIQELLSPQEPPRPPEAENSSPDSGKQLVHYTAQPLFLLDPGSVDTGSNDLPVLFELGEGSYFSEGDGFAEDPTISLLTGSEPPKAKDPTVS
Sequence of ETV1 (P50549 whole entry): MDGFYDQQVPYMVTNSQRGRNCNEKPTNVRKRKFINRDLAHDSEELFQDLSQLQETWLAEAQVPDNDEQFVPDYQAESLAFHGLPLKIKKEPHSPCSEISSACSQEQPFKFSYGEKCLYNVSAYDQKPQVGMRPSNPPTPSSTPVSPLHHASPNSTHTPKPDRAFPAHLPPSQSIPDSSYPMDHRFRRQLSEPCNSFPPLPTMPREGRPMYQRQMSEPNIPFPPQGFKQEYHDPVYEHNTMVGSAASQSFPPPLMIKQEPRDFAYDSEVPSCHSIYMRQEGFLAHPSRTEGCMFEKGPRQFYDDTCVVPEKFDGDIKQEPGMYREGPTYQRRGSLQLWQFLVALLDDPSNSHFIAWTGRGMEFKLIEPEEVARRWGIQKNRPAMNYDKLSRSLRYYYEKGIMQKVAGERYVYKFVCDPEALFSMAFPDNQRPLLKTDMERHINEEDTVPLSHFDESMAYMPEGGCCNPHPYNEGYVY

For the sequence TTATCG, the binding signal is 1.21 fold enrichment (6-mer frequency, TF over GST control) in the experiment with FEV; 1.25 fold enrichment (6-mer frequency, TF over GST control) with ETV5; 1.99 fold enrichment (6-mer frequency, TF over GST control) in the experiment with HSF1; 1.33 fold enrichment (6-mer frequency, TF over GST control) with SPIC; 1.27 fold enrichment (6-mer frequency, TF over GST control) with ELF4; 1.37 fold enrichment (6-mer frequency, TF over GST control) with ELK4. Moreover, the binding signal with ETV2 is 1.18 fold enrichment (6-mer frequency, TF over GST control); in the experiment with ELF3, 1.22 fold enrichment (6-mer frequency, TF over GST control); with CRX, 2.79 fold enrichment (6-mer frequency, TF over GST control); in the experiment with ETV1 it was 1.2 fold enrichment (6-mer frequency, TF over GST control); with ERF it was 1.2 fold enrichment (6-mer frequency, TF over GST control); with ETV3L it was 1.32 fold enrichment (6-mer frequency, TF over GST control). Also, the binding signal was 1.2 fold enrichment (6-mer frequency, TF over GST control) in the experiment with ETS2; 1.16 fold enrichment (6-mer frequency, TF over GST control) with SPDEF; 1.02 fold enrichment (6-mer frequency, TF over GST control) with ETV7; 1.25 fold enrichment (6-mer frequency, TF over GST control) with ELF5; 1.22 fold enrichment (6-mer frequency, TF over GST control) with ETV3; 1.27 fold enrichment (6-mer frequency, TF over GST control) with ETV6.
